Data: PubChem BioAssay (NCI)
This is part of a sample that, as a whole, favours compounds with a hit. Of some 83,000 tested, about 20% had one in any assay.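 Activity criterion: percent growth below 10, measured after cells in 96-well plates were exposed to a single compound concentration for 48 hours.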 The source made the active and inactive calls.

Key:
Experiment in all cases: NCI-60 one-dose screen, 48 h (100 = growth as untreated, 0 = no growth, -100 = all killed)
Conditions in all cases: 10 µM unless noted
[1] = tested on: SR leukemia
[2] = tested on: RPMI-8226 leukemia
[3] = tested on: OVCAR-8 ovarian
[4] = tested on: OVCAR-5 ovarian
[5] = tested on: SK-OV-3 ovarian
[6] = tested on: IGROV1 ovarian
[7] = tested on: OVCAR-3 ovarian
[8] = tested on: HS 578T breast
[9] = tested on: NCI/ADR-RES ovarian
[10] = tested on: T-47D breast
[11] = tested on: BT-549 breast
[12] = tested on: MDA-MB-435 melanoma
[13] = tested on: SW-620 colon
[14] = tested on: MCF7 breast
[15] = tested on: HCT-116 colon
[16] = tested on: HCC-2998 colon
[17] = tested on: KM12 colon
[18] = tested on: OVCAR-4 ovarian

Measured: growth

Oc1ccc(-c2nc3ccccc3s2)cc1CN(Cc1ccccn1)Cc1ccccn1
active: [1] 7.98% | [3] 9.43% | [5] 7% | [9] -37.2% | [16] 5.52%
inactive: [2] 13.2% | [4] 40.9% | [6] 15% | [7] 26.2% | [8] 41.6% | [10] 12.8% | [11] 18.5% | [12] 26.6% | [13] 20.1% | [14] 14.8% | [15] 15.5% | [17] 24.8%

COc1ccc(NC(=O)c2sc3c(=O)[nH]c(C(F)(F)F)nc3c2C)cc1
inactive: [1] 106% | [2] 95% | [3] 100% | [4] 116% | [5] 98.5% | [6] 90% | [7] 112% | [8] 104% | [9] 102% | [10] 89.7% | [11] 103% | [12] 103% | [13] 112% | [14] 84.3% | [15] 100% | [16] 111% | [17] 106%

Cc1cc([N+](=O)[O-])c(C)cc1N
inactive: [1] 90.9% | [2] 96.5% | [3] 102% | [4] 116% | [5] 111% | [6] 96.9% | [7] 104% | [8] 107% | [9] 106% | [10] 111% | [11] 101% | [12] 110% | [13] 104% | [14] 90.9% | [15] 109% | [16] 102% | [17] 107%

CCN(CC)c1ccc(/C=N/NC(=O)C[N+](C)(C)C)cc1
inactive: [1] 16.6% | [2] 92% | [3] 111% | [4] 99.1% | [5] 102% | [6] 115% | [7] 110% | [8] 110% | [9] 103% | [10] 101% | [11] 103% | [12] 110% | [13] 101% | [15] 102% | [16] 104% | [17] 102%

C=C1C(=O)O[C@H]2[C@H]1CC/C(COC(=O)NCc1c[nH]c3ccc(OC)cc13)=C\CC[C@@]1(C)O[C@@H]21
active: [1] 8.82% | [2] -25.8% | [6] -21.7% | [7] -84.2% | [10] -52% | [11] -24% | [13] -57.6% | [14] 5.33% | [15] -79.4%
inactive: [3] 21.3% | [4] 45.2% | [5] 68.3% | [8] 61.8% | [9] 73.1% | [12] 22.3% | [16] 45.1% | [17] 51.3%

CCN(CC)c1ccc(/C=N/N=C(N)N)cc1
inactive: [1] 27.6% | [3] 62.6% | [4] 79.8% | [5] 37.6% | [6] 63.3% | [8] 55.3% | [9] 93% | [10] 63.4% | [11] 51.5% | [13] 19.3% | [14] 15.4% | [15] 32.5% | [16] 85.5% | [17] 25.2%
active: [2] 3.74% | [7] 4.63% | [12] -23%

Nc1nc(NC2CC2)cc(-c2cccc(Cl)c2Cl)n1
inactive: [1] 14.3% | [2] 74.2% | [3] 70% | [4] 87.1% | [5] 64.7% | [6] 65.6% | [7] 36.8% | [8] 64.7% | [9] 25% | [10] 32.2% | [11] 54.7% | [13] 21.5% | [14] 20.3% | [15] 42.2% | [16] 55.8% | [17] 47.8%
active: [12] -12.2%

CC(=O)Nc1ccc(/C=N/N2CCCCCC2)cc1
inactive: [1] 96.2% | [2] 116% | [3] 101% | [4] 96.7% | [5] 99.9% | [6] 111% | [7] 99.4% | [8] 96.3% | [9] 103% | [10] 100% | [11] 91.5% | [12] 95.6% | [13] 100% | [14] 92.2% | [15] 99.5% | [16] 109% | [17] 97.8%

C=CCCCCOc1cccc(/C=C2\N=C3SCCCN3C2=O)c1
inactive: [1] 125% | [2] 103% | [3] 101% | [4] 106% | [5] 97.7% | [6] 88.6% | [7] 107% | [8] 112% | [9] 95.6% | [11] 94.4% | [12] 106% | [13] 103% | [15] 86.2% | [16] 100% | [17] 98.4%

Cc1ccc(C)c(NC(=O)c2sc3c(=O)[nH]cnc3c2C)c1
inactive: [1] 15.8% | [2] 87.7% | [3] 98.2% | [4] 127% | [5] 101% | [6] 79.8% | [7] 70.7% | [8] 78.9% | [9] 58% | [10] 86.9% | [11] 80.2% | [13] 42.8% | [14] 62.8% | [15] 68.3% | [16] 87.7% | [17] 46.2%
active: [12] -36%

CC1OC(n2c3ccccc3c3c4c(c5c6ccccc6[nH]c5c32)C(=O)N(CCN2CCOCC2)C4=O)CC(O)C1O (stereo not drawn)
active: [5] 6.84%
inactive: [1] 10.7% | [2] 27.8% | [3] 32.4% | [4] 61.7% | [6] 48.3% | [7] 48.2% | [8] 63.6% | [9] 26.4% | [10] 11% | [11] 36.9% | [12] 41.5% | [13] 27.8% | [14] 13.3% | [15] 24.3% | [16] 30%

CCCCCCCC/C=C\CCCCCCCC(=O)OCCCCCC
inactive: [1] 105% | [2] 104% | [3] 100% | [4] 117% | [5] 99.3% | [6] 108% | [7] 113% | [8] 105% | [10] 102% | [11] 114% | [12] 101% | [13] 106% | [14] 105% | [15] 100% | [16] 107%

CS(=O)(=O)c1ccc(C(=O)N/N=C/c2ccc3c(c2)OCO3)cc1
inactive: [1] 110% | [2] 102% | [3] 93.8% | [4] 116% | [5] 107% | [6] 113% | [7] 99.4% | [8] 100% | [9] 110% | [10] 97.3% | [11] 109% | [12] 102% | [13] 105% | [14] 95% | [15] 98.1% | [16] 93% | [17] 95.9%

CS(=O)(=O)c1ccc(C(=O)N/N=C/c2ccccc2Cl)cc1
inactive: [1] 92.5% | [2] 115% | [3] 97.1% | [4] 109% | [5] 88.3% | [6] 107% | [7] 103% | [8] 98.1% | [9] 106% | [10] 87.5% | [11] 92.7% | [12] 106% | [13] 97.3% | [14] 93.3% | [15] 94.3% | [16] 95.8% | [17] 100%

C[C@H](NC(=O)c1snnc1C1CC1)c1c(F)cccc1Cl
inactive: [1] 149% | [2] 130% | [3] 104% | [4] 115% | [18] 110% | [6] 113% | [7] 114% | [8] 100% | [9] 97.8% | [11] 139% | [12] 106% | [13] 106% | [14] 98.7% | [15] 122% | [16] 95.7% | [17] 114%

CN1CCC2(CC1)N=C(SCC(=O)Nc1cnc3ccccc3c1)C(c1ccc(Br)cc1)=N2
inactive: [3] 19.9% | [4] 67.7% | [5] 54.9% | [6] 16.2% | [7] 35.4% | [8] 24% | [9] 29.6% | [10] 10.5% | [11] 59.4% | [17] 41.6%
active: [1] -27% | [2] -7.88% | [12] 1.84% | [13] -6.58% | [14] -42.7% | [15] -90.7% | [16] -51.3%

COc1cccc(/C=N\Nc2ccc([N+](=O)[O-])cn2)c1O
inactive: [1] 48.3% | [2] 62.6% | [3] 10.6% | [4] 104% | [5] 68.7% | [6] 36.2% | [8] 63.9% | [9] 18.6% | [11] 71.8% | [12] 54.3% | [13] 38% | [16] 82.2% | [17] 78.4%
active: [7] 8.54%

Cc1ccc(C)c2c1SC1=NNC(Oc3ccc(Cl)cc3)=C(C#N)C(=N)N12
inactive: [1] 113% | [2] 98.7% | [3] 108% | [4] 111% | [5] 95.7% | [6] 87.8% | [7] 110% | [8] 103% | [9] 105% | [10] 84.4% | [11] 107% | [12] 113% | [13] 104% | [14] 89.5% | [15] 108% | [16] 105% | [17] 109%

COc1cc([N+](=O)[O-])cc(OC)c1OC
inactive: [1] 102% | [2] 96% | [3] 109% | [4] 129% | [5] 118% | [6] 100% | [7] 108% | [8] 107% | [9] 114% | [10] 112% | [11] 108% | [12] 117% | [13] 105% | [14] 96.5% | [15] 113% | [16] 107% | [17] 108%
